The panel holds about 83,000 compounds, 20% with a hit somewhere; the sample as a whole holds those more often.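 Plates (96-well) were seeded with cells, treated with compound at one concentration, and incubated for 48 hours before percent growth was determined.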 Unmarked numbers belong to inactive results. Activity calls are given as the source filed them. Rule for the calls: active = growth percent below 10; inactive = the rest.
How the values were obtained:
Test in all cases: NCI-60 one-dose screen, 48 h (100 = growth as untreated, 0 = no growth, -100 = all killed)
Details in all cases: 10 µM unless noted
NCI-H23 lung = tested on: NCI-H23 lung
NCI-H322M lung = tested on: NCI-H322M lung
HOP-62 NSCLC = tested on: HOP-62 NSCLC
NCI-H460 lung = tested on: NCI-H460 lung
HOP-92 NSCLC = tested on: HOP-92 NSCLC
NCI-H522 lung = tested on: NCI-H522 lung
A549/ATCC NSCLC = tested on: A549/ATCC NSCLC
786-0 renal = tested on: 786-0 renal
COLO 205 colon = tested on: COLO 205 colon
DU-145 prostate = tested on: DU-145 prostate
K-562 leukemia = tested on: K-562 leukemia
MALME-3M melanoma = tested on: MALME-3M melanoma
MDA-MB-231 breast = tested on: MDA-MB-231 breast
RXF 393 renal = tested on: RXF 393 renal
SF-268 CNS = tested on: SF-268 CNS
SF-295 CNS = tested on: SF-295 CNS
SF-539 CNS = tested on: SF-539 CNS
UACC-257 melanoma = tested on: UACC-257 melanoma
M14 melanoma = tested on: M14 melanoma
HCT-15 colon = tested on: HCT-15 colon

SMILES | growth (NCI-H23 lung) | growth (NCI-H322M lung) | growth (HOP-62 NSCLC) | growth (NCI-H460 lung) | growth (HOP-92 NSCLC) | growth (NCI-H522 lung) | growth (A549/ATCC NSCLC) | growth (786-0 renal) | growth (COLO 205 colon) | growth (DU-145 prostate) | growth (K-562 leukemia) | growth (MALME-3M melanoma) | growth (MDA-MB-231 breast) | growth (RXF 393 renal) | growth (SF-268 CNS) | growth (SF-295 CNS) | growth (SF-539 CNS) | growth (UACC-257 melanoma) | growth (M14 melanoma) | growth (HCT-15 colon)
CN(C)c1ccc(N=Cc2ccc(N3CCOCC3)cc2)cc1 | 68.5% | 106% | 87.3% | 92.3% | 100% | 42.4% | 73.7% | 101% | 3.73% (active) | 99.6% | 56.6% | 81.8% | 48.2% | 130% | 84.7% | 83.3% | 31.6% | 84.8% | 71.2% | 77.3%
Cc1[nH]c2ccccc2c(=O)c1CC=C(Cl)Cl | 75.4% | -47.2% (active) | -7.31% (active) | -74% (active) | 64.5% | 65.7% | 16.9% | -80.2% (active) | 35% | -22.5% (active) | -34.6% (active) | 82.4% | 34.1% | 63.9% | 39.6% | -86.8% (active) | 58% | 99.5% | 72.7% | 3.43% (active)
CCOC(=O)c1cc2c(n1Cc1ccccc1OC)-c1oncc1CCC2 | 45.3% | 86% | 45.3% | 18.4% | 57% | 19.2% | 36.6% | 49.6% | 2.53% (active) | 33.2% | 10.5% | 20.7% | 53% | 5.36% (active) | 57.6% | 17% | 3.92% (active) | 50.4% | 35% | 30.9%
COc1ccc2[nH]c(O)c(N=NC(=O)c3oc4ccccc4c3C)c2c1 | 10.6% | 30.6% | -24.1% (active) | -22.8% (active) | -44% (active) | 54.3% | -23.6% (active) | -66.9% (active) | 22.8% | 17.6% | 42.5% | -29.5% (active) | 23.8% | -36.2% (active) | 57.7% | 5.05% (active) | 37.5% | 50% | 28.7% | 41.1%
COc1ccc(/C=C2\CCC/C(=C\c3ccc(OC)c(OC)c3)C2=O)cc1OC | 21.6% | 45.4% | 28.5% | -46.5% (active) | 106% | -14% (active) | 13.8% | 0.0865% (active) | 22.6% | -33.9% (active) | 10.6% | 42.3% | 15% | -32.5% (active) | 30.5% | 1.26% (active) | 13.1% | 14% | -2.63% (active) | -8.77% (active)
CCCCC(O)(c1ccc(Cl)cc1)C(CN1CCOCC1)c1ccc(Cl)cc1 (stereo not given) | 31.2% | 70.8% | 60.1% | 19.4% | -3.36% (active) | 19.8% | 29.6% | 53.8% | 100% | 58.2% | 17.9% | 61.2% | 35.8% | 18.5% | 40.2% | 40.9% | 68.8% | 39.4% | 28.6% | 34.9%
CCOC(=O)c1ccc(N=Cc2sc(=O)[nH]c2O)cc1 | 98% | 101% | 95.4% | 101% | 90.1% | 93.7% | 96.6% | 98.4% | 104% | 103% | 103% | 91.2% | 95.5% | 102% | 88.3% | 94.1% | 94% | 96.9% | 97.9% | 99.1%
O=c1oc2ccc(Br)cc2c(=O)n1-c1ccc(F)cc1F | 4.93% (active) | 7.55% (active) | 6.8% (active) | 5.91% (active) | -24.4% (active) | -6.16% (active) | 6.77% (active) | 4.39% (active) | 85.5% | 18% | 9.74% (active) | -22.5% (active) | 14.1% | 3.17% (active) | 12.7% | -11.1% (active) | 10.7% | -8.2% (active) | 12% | 13.6%

Source: PubChem BioAssay (NCI)
